“And” between values parts separate entries of the source, which are not always exact repeats. Identical values can stand only once. The whole screen tested about 5,500 compounds, of which about 2,000 (36%) were called active. Another 18% or so got no clear call; they are omitted. Rule as the data show it: active = normalized growth mostly below about 0.91 (no sharp cut-off); inconclusive = no clear call, values can overlap the other calls; inactive = mostly above about 0.92. The list shows a part of the results.
Assay: chemical genetic growth profiling, strain panel (AID 1159580);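 also: tested at 20 µM; growth read once vehicle control cultures reached saturation at 30 °C; 1 = growth at the plate median or of vehicle wells; lower values mean less growth of the strain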
Conditions: S. cerevisiae deletion strains, growth OD

Measured: normalized growth

C[N+](C)(C)CCOC(N)=O
inactive: locus YAL013W, strain DEP1, stronger effect = lower value 1.01 | locus YAL021C, strain ccr4, stronger effect = lower value 1.03 | locus YAL026C, strain drs2, stronger effect = lower value 1.01 | locus YAL030W, strain snc1, stronger effect = lower value 1.01 | locus YAL040C, strain CLN3, stronger effect = lower value 1.05 | locus YBL061C, strain skt5, stronger effect = lower value 1.03 | locus YBR009C, strain hhf1, stronger effect = lower value 0.997 | locus YBR021W, strain FUR4, stronger effect = lower value 1.06 | locus YBR023C, strain chs3, stronger effect = lower value 1.02 | locus YBR171W, strain sec66, stronger effect = lower value 1.02 | locus YBR229C, strain ROT2, stronger effect = lower value 1.01 | locus YBR231C, strain swc5, stronger effect = lower value 1.02 | locus YBR279W, strain paf1, stronger effect = lower value 1.01 | locus YCL011C, strain gbp2, stronger effect = lower value 1.01 | locus YCL016C, strain dcc1, stronger effect = lower value 1.03 | locus YCL029C, strain bik1, stronger effect = lower value 0.973 | locus YCL061C, strain MRC1 (second series), stronger effect = lower value 0.987 | locus YCL069W, strain vba3, stronger effect = lower value 1.03 | locus YCR088W, strain abp1, stronger effect = lower value 1.01 | locus YDL005C, strain med2, stronger effect = lower value 1.03 | locus YDL035C, strain GPR1, stronger effect = lower value 1.04 | locus YDL040C, strain nat1, stronger effect = lower value 1.02 | locus YDL074C, strain BRE1, stronger effect = lower value 0.995 | locus YDL101C, strain DUN1, stronger effect = lower value 0.986 | locus YDL185W, strain tfp1, stronger effect = lower value 0.953 | locus YDL192W, strain arf1, stronger effect = lower value 0.976 | locus YDR001C, strain nth1, stronger effect = lower value 1.02 | locus YDR069C, strain doa4, stronger effect = lower value 1.01 | locus YDR101C, strain arx1, stronger effect = lower value 1 | locus YDR137W, strain rgp1, stronger effect = lower value 1.04 | locus YDR150W, strain NUM1, stronger effect = lower value 1.01 | locus YDR159W, strain sac3, stronger effect = lower value 1.02 | locus YDR162C, strain NBP2, stronger effect = lower value 1.03 | locus YDR195W, strain ref2 1.06 | locus YDR297W, strain sur2, stronger effect = lower value 1.02 | locus YDR318W, strain mcm21, stronger effect = lower value 0.987 | locus YDR334W, strain swr1, stronger effect = lower value 1.02 | locus YDR335W, strain msn5, stronger effect = lower value 1.03 | locus YDR388W, stronger effect = lower value 0.984 | locus YDR392W, strain spt3, stronger effect = lower value 1.02 | locus YDR502C, strain sam2, stronger effect = lower value 0.99 | locus YEL003W, strain gim4, stronger effect = lower value 1.02 | locus YEL037C, strain rad23, stronger effect = lower value 1.02 | locus YEL061C, strain CIN8 (second series), stronger effect = lower value 1.01 | locus YEL061C, strain CIN8, stronger effect = lower value 1 | locus YER002W, strain NOP16, stronger effect = lower value 0.986 | locus YER015W, strain faa2, stronger effect = lower value 1.03 | locus YER016W, strain bim1, stronger effect = lower value 1.01 | locus YER110C, stronger effect = lower value 0.944 | locus YER111C, strain swi4, stronger effect = lower value 1.03 | locus YER155C, strain BEM2 (second series), stronger effect = lower value 1.03 | locus YER155C, strain BEM2, stronger effect = lower value 0.991 | locus YER167W, strain BCK2, stronger effect = lower value 1.01 | locus YFR010W, strain ubp6, stronger effect = lower value 1.02 | locus YGL078C, strain dbp3, stronger effect = lower value 0.986 | locus YGL086W, strain mad1, stronger effect = lower value 1 | locus YGL167C, strain pmr1, stronger effect = lower value 1.03 | locus YGL173C, strain kem1, stronger effect = lower value 1.02 | locus YGL227W, strain vid30, stronger effect = lower value 1.01 | locus YGL240W, strain doc1, stronger effect = lower value 1.02 | locus YGL248W, strain PDE1, stronger effect = lower value 1.01 | locus YGL253W, strain hxk2, stronger effect = lower value 1.02 | locus YGR078C, strain PAC10, stronger effect = lower value 0.992 and 0.993 | locus YGR135W, strain pre9, stronger effect = lower value 0.978 | locus YGR252W, strain gcn5, stronger effect = lower value 1.07 | locus YHR013C, strain ard1, stronger effect = lower value 1.04 | locus YHR027C, strain rpn1, stronger effect = lower value 1.01 | locus YHR030C, strain SLT2, stronger effect = lower value 1.01 and 0.989 | locus YHR079C, strain IRE1 (second series), stronger effect = lower value 0.962 | locus YHR079C, strain IRE1, stronger effect = lower value 0.998 | locus YHR094C, strain hxt1, stronger effect = lower value 0.976 | locus YHR129C, strain ARP1, stronger effect = lower value 1 | locus YHR142W, strain chs7, stronger effect = lower value 1.02 | locus YHR200W, strain rpn10, stronger effect = lower value 0.979 | locus YIL066C, strain RNR3, stronger effect = lower value 1.02 | locus YIL073C, strain SPO22, stronger effect = lower value 0.927 | locus YIL125W, strain kgd1, stronger effect = lower value 0.986 | locus YIR030C, strain dcg1, stronger effect = lower value 0.959 | locus YJL092W, strain hpr5, stronger effect = lower value 1.01 | locus YJL095W, strain BCK1 (second series), stronger effect = lower value 1.03 | locus YJL095W, strain BCK1, stronger effect = lower value 0.981 and 0.988 | locus YJL115W, strain asf1, stronger effect = lower value 1.02 | locus YJL129C, strain trk1, stronger effect = lower value 1.02 | locus YJL134W, strain LCB3, stronger effect = lower value 1 | locus YJL164C, strain tpk1, stronger effect = lower value 1.01 | locus YJL166W, strain qcr8, stronger effect = lower value 0.992 | locus YJL168C, strain set2, stronger effect = lower value 0.986 | locus YJL187C, strain SWE1 (second series), stronger effect = lower value 0.986 | locus YJL187C, strain SWE1, stronger effect = lower value 1.02 | locus YJR043C, strain POL32, stronger effect = lower value 1.05 | locus YJR066W, strain TOR1, stronger effect = lower value 0.999 | locus YJR075W, strain HOC1, stronger effect = lower value 0.989 | locus YKL009W, strain mrt4, stronger effect = lower value 0.957
